Data on 84 compounds can be found in PubChem BioAssay AID1851 (National Center for Advancing Translational Sciences (NCATS), 2009).

Values joined by “and” are separate entries in the source; they are usually repeats but may differ in a detail not shown here. Identical values can stand only once. Screen size: about 16,000 compounds; about 5,100 (32%) were called active. Roughly 25% stayed inconclusive and do not appear here. The list shows a part of the results. Values without a mark were called inactive. The call rests on the fitted dose curve; in most records, active means well fitted curve in the direction sought with a large enough effect; inconclusive means small, poorly fitted or top-dose-only effect, or effect the other way; inactive means no such curve, though single readings can be large or run the other way.
On the % scale 0 is the no-effect control and ±100 the full control effect.

In the assay the target is Cytochrome P450 3A4 (Homo sapiens) (UniProt P08684). In words: Cytochrome panel assay with activity outcomes. The following applies: recombinant CYP, pro-luciferin dealkylation, luminescence, p450-cyp3a4; series mostly up to 57.1 µM; activity, negative = inhibition: at the top concentration.
Sequence of Cytochrome P450 3A4 (Homo sapiens) (P08684 whole entry, looked up): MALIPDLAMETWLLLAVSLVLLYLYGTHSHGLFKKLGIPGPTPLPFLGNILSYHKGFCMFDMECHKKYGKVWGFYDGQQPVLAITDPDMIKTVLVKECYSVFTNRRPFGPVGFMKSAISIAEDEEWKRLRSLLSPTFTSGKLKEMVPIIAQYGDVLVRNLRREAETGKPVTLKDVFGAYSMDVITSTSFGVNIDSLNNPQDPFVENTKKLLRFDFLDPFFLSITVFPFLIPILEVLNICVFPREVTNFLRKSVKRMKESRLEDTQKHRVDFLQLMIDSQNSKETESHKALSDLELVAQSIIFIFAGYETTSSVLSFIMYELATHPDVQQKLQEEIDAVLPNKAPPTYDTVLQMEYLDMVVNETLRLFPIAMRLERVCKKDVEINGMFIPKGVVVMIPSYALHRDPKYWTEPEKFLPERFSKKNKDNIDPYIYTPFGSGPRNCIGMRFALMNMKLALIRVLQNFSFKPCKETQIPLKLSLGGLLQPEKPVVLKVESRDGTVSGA
In general, AC50 refers to the midpoint of the concentration-response curve, whichever way the signal moves. For `CN(C)c1ccc(-c2cncnc2N(C)Cc2ccco2)cc1`, the AC50 was 0.631 µM (active).

As to `CC(C)N(Cc1ccccc1)S(=O)(=O)c1n[nH]c(C(C)(C)C)n1`, the activity, negative = inhibition is -24.5% [at 11.4 µM]. Same read-out and setting: under `CN1CCN(CC(O)c2ccccc2)CC1` (centres undefined) stands -0.756%. On to `O=C(Nc1ccc2nc(-c3ccc(Br)o3)[nH]c2c1)c1ccco1`, for which the concentration at half-maximal activity (AC50) is 14.1 µM (active). On to `COc1ccc(C(=O)c2c[nH]c(C(=O)NCc3cccs3)c2)cc1`, for which the “activity, negative = inhibition” value was -17.8%. Turning to `COc1ccc(C(=O)c2ccccc2)c(O)c1`, the activity, negative = inhibition is -12.2% [at 25.6 µM]. Consider `CCS(=O)(=O)N1CCC(C(=O)NCCN2CCN(Cc3ccccc3)CC2)CC1`, for which the “activity, negative = inhibition” value is -22.5%. In the case of `Cc1ccc(Cn2nnc3c(=O)[nH]c(C4CCCN(C(=O)Nc5ccc(F)cc5F)C4)nc32)cc1` (centres undefined), the AC50 is 7.08 µM (active). Consider `CN1CCN(c2ccc([N+](=O)[O-])cc2S(=O)(=O)N2CCOCC2)CC1`, for which the “activity, negative = inhibition” value is -14.4%. Still for that read-out and setting: to `CCCCCCCCCCCCCCSCC(=O)O` belongs 0.973%. Turning to `CCN(CC)Cc1c(O)c(Cl)cc2c3c(c(=O)oc12)CCCC3`, the “activity, negative = inhibition” value is -27.4%.

As for `CS(=O)(=O)Nc1cccc(-c2nc(Nc3ccccc3)c3ccccc3n2)c1`, the AC50 is 10 µM (active). On the same count and under the same terms, to `Cc1cccc(NC(=O)NNC(=O)c2cc(-c3ccccc3Cl)nc3ccccc23)c1` belongs 3.98 µM (active); to `COC(=O)c1ccc(NC(=S)N2CCN(Cc3cccc(C)c3)CC2)cc1`, 12.6 µM (active). On to `COCCn1c(=O)c(-c2cn(C)c3ccccc23)nc2cnc(N3CCNCC3)nc21`, for which the half-maximal activity concentration (AC50) is 25.1 µM (active). `CC1=NN(c2ccc(C)cc2C)C(=O)C1C(c1ccccc1)C1C(=O)N(c2ccc(C)cc2C)N=C1C` (centres undefined): the concentration at half-maximal activity (AC50) is 11.2 µM (active). On the same count and under the same terms, to `c1ccc(SC(Sc2ccccc2)c2ccc3c(c2)OCO3)cc1` belongs 2.51 µM (active). As for `CS(=O)(=O)N1CCC[C@@]2(CCN(c3ncccn3)C2)C1`, the “activity, negative = inhibition” value is -19.1%. Regarding `CCCc1nnc(NC(=O)C(CC)OC(=O)c2cc(C)nc3ccccc23)s1` (centres undefined), the AC50 is 12.6 µM (active). As to `O=C(Nc1ccc(Cl)cc1)NC1CCCCC1`, the activity, negative = inhibition is 9.33% [at 2.29 µM]. The same measure, in the same setting: to `O=C(C[C@@H](c1ccccc1)N1CCCCC1)c1ccccc1` belongs -9.31% [at 11.4 µM]. Take `CC(C)(CO[C@H]1C[C@H]2CC[C@@]1(C)C2(C)C)[N+](=O)[O-]`: the activity, negative = inhibition was -5.92% [at 11.4 µM]. Consider `COc1cccc(-c2nccc(-n3ccnc3)n2)c1`, for which the half-maximal activity concentration (AC50) was 1 µM (active). On to `CNC(=S)N1CCN(c2ccccc2OC)CC1`, for which the AC50 was 10 µM (active).

Turning to `CC(C)NC(=O)c1ccc(-c2cccc(C(F)(F)F)c2)o1`, the “activity, negative = inhibition” value is 2.51%.

On to `Cc1cccc(-c2nnc(SCc3ccccc3)o2)c1`, for which the “activity, negative = inhibition” value was -29.6%.

Turning to `Nc1ccc(C(=O)C[C@H](N)C(=O)O)cc1O`, the activity, negative = inhibition was -6.46% [at 11.4 µM]. `CCCCN1C(=O)CC(Sc2ccccc2C(=O)O)C1=O` (centres undefined): the “activity, negative = inhibition” value was -6.33%. On the same count and under the same terms, to `CCOC(=O)CCN1C(=O)[C@H]2[C@H]3[C@H](O)[C@H](O)C/C(=N/OCC(C)C)[C@H]3CC[C@@H]2C1=O` belongs -22.9% [at 11.4 µM]. As for `C=CCSc1nnc(-c2cc3c(-c4ccccc4)nn(C)c3s2)n1C`, the AC50 is 1.58 µM (active). As to `O=C(O)C[C@H](Cc1ccccc1)C(=O)O`, the activity, negative = inhibition is -6.62% [at 11.4 µM]. As to `CC(C)N1CCN(c2ccncc2S(=O)(=O)N2CCCCC2)CC1`, the concentration at half-maximal activity (AC50) is 3.16 µM (active).

Consider `Cc1cccc(C)c1NC(=O)CCN1C(=O)C2C3CCC(C3)C2C1=O` (centres undefined), for which the activity, negative = inhibition is 0.821% [at 2.29 µM]. Consider `COc1ccc(/C=N/NC(=O)c2ccn[nH]2)cc1COc1ccc(F)cc1`, for which the activity, negative = inhibition is -10.3% [at 2.29 µM]. For `COCCNc1nc(-c2cccc(OC)c2)nc2ccccc12`, the half-maximal activity concentration (AC50) was 5.01 µM (active).

On to `O=C1C[C@@H](O)[C@@H](O)[C@H]2[C@@H]3C(=O)N(C4CCCCC4)C(=O)[C@@H]3CC[C@H]12`, for which the activity, negative = inhibition was -5.08% [at 11.4 µM] and -17.3% [at 11.4 µM] and -26.5% [at 11.4 µM]. Regarding `O=C(O)/C(Cc1ccc([N+](=O)[O-])cc1)=N/O`, the activity, negative = inhibition is -11.6% [at 11.4 µM]. In the case of `O=C(O)c1ccc(C(=O)c2ccccc2C(=O)O)cc1C(=O)O`, the activity, negative = inhibition was -0.636% [at 11.4 µM].

Consider `c1ccc(C(c2ccccc2)N2CCC3(CCNCC3)CC2)cc1`, for which the “activity, negative = inhibition” value was -12.2%. For the compound `Cc1ccc(CCN2CC(C(=O)NCCN3CCOCC3)CC2=O)cc1` (centres undefined), the AC50 result is “inactive”. Consider `COc1cc(CNCc2cccs2)cc(Br)c1OC`, for which the concentration at half-maximal activity (AC50) is 7.08 µM (active).

Consider `CCOc1ccc(NC(=O)CCNS(=O)(=O)c2ccc3c(c2)c(=O)n(C)c(=O)n3C)cc1`, for which the AC50 is 14.1 µM (active). For the compound `c1cncc(CNCc2cccnc2)c1`, the activity, negative = inhibition is -27.6% [at 11.4 µM]. With `CC(CC(=O)O)(CC(=O)O)C(=O)O`, the activity, negative = inhibition is -8.15% [at 11.4 µM].

As for `O=C(Nc1ccc2c(c1)OCCO2)c1cccc2nc3ccccc3nc12`, the AC50 is 11.2 µM (active). For the compound `CCC(C)N1C(=O)S/C(=C/c2ccc(Sc3nc4ccccc4[nH]3)o2)C1=O` (centres undefined), the AC50 is 1.12 µM (active). Still for that read-out and setting: under `Cc1n[nH]c(=S)n1/N=C/c1ccccc1OCc1ccc(Cl)cc1` stands 1.26 µM (active). On the same count and under the same terms, under `COc1ccccc1-c1nnc(SCc2nc3ccccc3s2)n1C` stands 17.8 µM (active). As for `CNC(=O)COC(=O)c1cc2c(C)nn(-c3ccc(F)cc3)c2s1`, the “activity, negative = inhibition” value was -30%.

On to `Cc1ccccc1-c1ccc2ncnc(-n3ccnc3)c2c1`, for which the AC50 is 0.501 µM (active). With `O=C(OCCN1CCOCC1)C1(c2ccccc2)CCCCC1`, the AC50 was 3.16 µM (active) and 1.58 µM (active). Take `CN(C)c1ncc2nc(-c3cc(F)cc(F)c3)c(=O)n(CCc3ccccc3)c2n1`: the “activity, negative = inhibition” value was -13%. In the case of `CCOC(=O)c1cnc2cc(-c3ccc(C)cc3)nn2c1-c1ccccc1`, the concentration at half-maximal activity (AC50) is 20 µM (active). Regarding `COc1cccc(-c2[nH]nc3c2C(c2ccsc2)C(C#N)=C(N)O3)c1` (centres undefined), the AC50 was 7.08 µM (active). Regarding `CCOc1ccc2c(ccc(/C=C\c3cc(C)c4cccnc4c3O)[n+]2C)c1`, the activity, negative = inhibition is -23.9% [at 11.4 µM]. For the compound `COc1ccc(N2CCN(C(CNC(=O)C3CCCCC3)c3cccnc3)CC2)cc1` (centres undefined), the concentration at half-maximal activity (AC50) is 4.47 µM (active).

Take `COc1ccc(OC)c(C2C3=C(COC3=O)Nc3cc4c(cc32)OCO4)c1` (centres undefined): the AC50 is 7.08 µM (active). On the same count and under the same terms, to `O=C(c1cnccn1)N1CCC[C@@]2(CCN(Cc3nccs3)C2)C1` belongs 15.8 µM (active). `CCC(Sc1nc2cc3c(cc2c(=O)n1Cc1ccco1)OCO3)C(=O)Nc1ccccc1OC` (centres undefined): the AC50 was 1.58 µM (active).

Regarding `NS(=O)(=O)c1cc(Br)c(N=Nc2ccc(O)c3ncccc23)c(Br)c1`, the activity, negative = inhibition is -8.46% [at 11.4 µM]. As for `COC(=O)[C@@H]1CC[C@H](C)[C@@H](c2ccc(C)cc2)N1C(=O)c1ccc(/C=N\O[C@@H](C)c2cn([C@H](CO)Cc3ccccc3)nn2)cc1`, the AC50 was 1.26 µM (active) and 3.16 µM (active). As for `CCCS(=O)(=O)N1CCCC(C(=O)NCCN(C)Cc2ccccc2)C1` (centres undefined), the activity, negative = inhibition was 12.8% [at 2.29 µM]. The same measure, in the same setting: under `CC(=O)Nc1ccc(C2=NN(CC#N)C(=O)SC2)cc1` stands -15.6%. On the same count and under the same terms, under `O=C(Nc1cccnc1)C1COc2ccccc2O1` (centres undefined) stands -22.7%; under `COC(=O)c1ccc(Cl)c(NC(=O)c2ccc(-c3ccccc3)cc2)c1`, 0.213% [at 2.29 µM]. Consider `COC(=O)C1(Cc2ccccc2)C2c3cc(C(=O)N4CCCC4)n(Cc4ccc(OC(F)(F)F)cc4)c3CC2CN1C(=O)c1ccccc1` (centres undefined), for which the half-maximal activity concentration (AC50) is 3.16 µM (active). As to `COCCNc1cc(-c2c(C)noc2C)ncn1`, the “activity, negative = inhibition” value is 10.1%. Same read-out and setting: under `CC1=NC(C)(C)Cc2ccccc21` stands -15.9%.

Consider `COc1cccc(/C=N/n2c(=S)n(C)c3cc(C)c(C)cc32)c1OC`, for which the “activity, negative = inhibition” value is -9.43% [at 2.29 µM]. Take `O=C(O)CCC(=O)c1ccc2sc3ccccc3c2c1`: the activity, negative = inhibition is -21.1% [at 11.4 µM]. As for `COc1cccc(/C(O)=C2/C(=O)C(=O)N(Cc3cccnc3)C2c2ccco2)c1` (centres undefined), the AC50 is 14.1 µM (active).

Consider `CCOC(=O)c1sc(=N)n(-c2ccc(OC)cc2)c1C`, for which the AC50 is 7.08 µM (active).

Regarding `O=c1ccc(NS(=O)(=O)c2ccc(Cl)cc2)cn1Cc1ccc(Cl)c(Cl)c1`, the concentration at half-maximal activity (AC50) is 5.62 µM (active). Take `N#Cc1cc(N)ccc1Sc1ccc(Cl)cc1`: the AC50 was 5.62 µM (active).

As to `O=C(CCNS(=O)(=O)c1ccc2c(c1)CCC(=O)N2)NCc1ccc2c(c1)OCO2`, the AC50 was 1.41 µM (active). On the same count and under the same terms, under `O=C(CC(NS(=O)(=O)c1ccc(Cl)cc1)c1ccco1)NCc1ccco1` (centres undefined) stands 14.1 µM (active). In the case of `C(=C\c1nnc(-c2cccs2)o1)/c1ccccc1`, the AC50 result was “inactive”. The same measure, in the same setting: to `COc1cccc(Nc2ncc3nc(-c4ccc(F)cc4)c(=O)n(CCC#N)c3n2)c1` belongs 3.16 µM (active); to `COc1ccc2[nH]cc(CCNc3nc(-c4ccccc4OC)nc4ccccc34)c2c1`, 2.51 µM (active). Same read-out and setting: under `C=CCNC(=O)c1ccc2nc(-c3ccccc3)c(-c3ccccc3)nc2c1` stands 7.08 µM (active); under `CS(=O)(=O)N1CCC[C@@]2(CCN(C(c3ccccc3)c3ccccc3)C2)C1`, 10 µM (active). For `O=C(O)c1cc(=O)[nH]c(SCc2ccccc2)n1`, the activity, negative = inhibition was 0.661% [at 11.4 µM]. For the compound `Cc1ccc(/C=C/C(=O)c2nc3ccccc3[nH]2)cc1`, the activity, negative = inhibition was -18.1% [at 2.29 µM].

As to `CN(C)S(=O)(=O)Oc1ccsc1C(=O)Nc1cccc(Cl)c1`, the AC50 is 10 µM (active).
